Experimental findings from PubChem BioAssay (NCATS) are described below.

Records with an inconclusive call do not appear. The source made the active and inactive calls. Unless noted, calls follow the shape of the dose curve; as a rule, active = well fitted curve in the direction sought with a large enough effect; inconclusive = small, poorly fitted or top-dose-only effect, or another doubt; inactive = no such curve, though single readings can be large; an effect the other way counts as inactive or inconclusive.

Assay [1] addresses Cytochrome P450 3A4 (Homo sapiens) (UniProt P08684). The assay is described as follows: qHTS Assay for Inhibitors and Substrates of Cytochrome P450 3A4 (AID 884). Also: % is scaled to controls: 0 for no effect and ±100 for the full control effect; nearly all actives have a fitted effect of over 50% in size. A digest of the protocol:
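20 nM human CYP3A4 with 25 uM Luciferin-PPXE (at KM) in 200 mM KPO4, preincubated 10 min with compound; NADPH regeneration started a 60 min RT reaction. Luciferin detected by luminescence, normalized to 57 uM ketoconazole as full inhibition.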
(In general: qHTS replaces the single test concentration by a dilution series.)

The nature of assay [2]: Confirmation and Secondary Assay for Modulators of Hemoglobin Beta Chain Splicing at IVS2 654 locus (AID 910).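 Also: HeLa cells stably carrying EGFP split by mutant beta-globin IVS2-654 intron; % of control where 0% means no effect.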 A digest of the protocol:
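HeLa cells stably expressing EGFP interrupted by β-globin IVS2-654 intron, seeded overnight in Opti-MEM/2% FCS, then treated 2 days at 37 °C. Restored splicing read as total peak GFP intensity per well by laser scanning cytometry (488 nm excitation, 500–520 nm emission); 500 nM antisense PNA as control.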

Assay [3] in a line: Confirmation and Secondary Assay for Modulators of Hemoglobin Beta Chain Splicing at IVS2 705 locus (AID 930).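 Also: HeLa cells stably expressing the EGFP-705 splicing reporter; GFP fluorescence per well restored by corrected splicing of the IVS2-705 intron in EGFP; % of control where 0% means no effect.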 The essentials: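 Per-well GFP, captured at 1 x 8 µm resolution with 488 nm excitation, served as the read-out for HeLa EGFP-705 cells incubated 2 days with test compound versus DMSO.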
Assay [4] can be described thus: qHTS Assay for Lipid Storage Modulators (AID 1519; calls by dose curve). The settings on record: Drosophila S3 cells, BODIPY lipid droplet/cell ratio, laser cytometry, cells loaded with oleic acid. The essentials:
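Cells seeded at 5,000 per well were treated with compounds over a concentration series and loaded with oleic acid (400 uM, as added). Lipid droplet fluorescence (488 nm excitation, 500-530 nm channel) was read by laser-scanning cytometry and normalized to 20 uM Triacsin C.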

Assay [5] addresses Ubiquitin carboxyl-terminal hydrolase 1 (Homo sapiens) (UniProt O94782). The assay is described as follows: Inhibitors of USP1/UAF1: Pilot qHTS (AID 504865).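 Also: rhodamine fluorescence freed from ubiquitin-rhodamine substrate followed over time; top concentration of the series differs between compounds; % is scaled to controls: 0 for no effect and ±100 for the full control effect; nearly all actives have a fitted effect of over 35% in size.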 A digest of the protocol:
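Enzyme-free wells gave the negative control, while test wells held 1nM USP1/UAF1 preincubated with compound for 15 min at room temperature. Ub-Rho at 150nM final started the reaction, and fluorescence at 480/540 nm was recorded kinetically.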

The target in assay [6] is Lysosomal acid glucosylceramidase (Homo sapiens) (UniProt P04062). In words: Glucocerebrosidase-p2 (AID 348; in the data active = potency below about 10 µM; also: potency is read from the fitted curve at half-maximal effect). The settings on record: purified GBA, blue fluorogenic substrate, 40 min. The essentials: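 Compounds titrated from 0.6 nM upwards against 0.2 nM enzyme in pH 5.9 citric acid/KH2PO4, taurocholate, tween-20; blue fluorogenic substrate 80 uM, 40 min room temperature, stopped and read Ex 365/Em 440 for AC50.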
Sequence of Lysosomal acid glucosylceramidase (Homo sapiens) (P04062 whole entry, looked up): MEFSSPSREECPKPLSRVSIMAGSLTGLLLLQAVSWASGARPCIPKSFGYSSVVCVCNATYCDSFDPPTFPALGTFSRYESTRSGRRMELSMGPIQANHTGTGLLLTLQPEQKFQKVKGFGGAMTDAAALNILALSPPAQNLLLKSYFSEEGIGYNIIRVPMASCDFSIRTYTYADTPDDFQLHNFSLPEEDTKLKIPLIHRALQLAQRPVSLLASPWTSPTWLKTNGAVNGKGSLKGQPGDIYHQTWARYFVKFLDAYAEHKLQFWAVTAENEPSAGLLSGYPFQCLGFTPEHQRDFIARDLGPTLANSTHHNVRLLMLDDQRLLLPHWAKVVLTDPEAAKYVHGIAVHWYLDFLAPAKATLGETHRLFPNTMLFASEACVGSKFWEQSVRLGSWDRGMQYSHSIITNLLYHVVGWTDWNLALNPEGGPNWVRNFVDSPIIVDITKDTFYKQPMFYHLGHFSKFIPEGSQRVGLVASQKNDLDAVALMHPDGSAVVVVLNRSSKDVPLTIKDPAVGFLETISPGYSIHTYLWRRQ

The nature of assay [7]: AP1 Signaling Pathway (AID 357; active = well fitted curve in either direction with a large enough effect, not every such curve was filed as active; also: % is scaled to controls: 0 for no effect and ±100 for the full control effect). To be noted: ME-180 AP-1-bla reporter, EGF-induced, beta-lactamase ratio, 5 h. A digest of the protocol: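 Read-out was the 460nm/530nm emission ratio (excitation 405nm) after CCF4 loading for 2.5 hours at room temperature. Cells carried an AP-1-driven beta-lactamase reporter, were stimulated with EC50 EGF plus compound for 5 hours, and AC50 values came from titrations.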

A short description of assay [8]: Stat Signaling Pathway (AID 446; active = well fitted curve in either direction with a large enough effect, not every such curve was filed as active;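 also: ME-180 cervical cancer cells given 40 pM IL-6 alongside compound; SIE-controlled beta-lactamase reporter measured as 460/530 nm FRET emission ratio; % is scaled to controls: 0 for no effect and ±100 for the full control effect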). The settings on record: ME-180 SIE beta-lactamase reporter, IL-6 stimulated, 5 h. The essentials:
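Reporter line: ME-180 cervical carcinoma, SIE-beta-lactamase. Treatment: compound with 40 pM IL-6, 5 hrs, 37 C, in low-serum OPTI-MEM with 10 mM HEPES pH 7.3. Detection: 460/530 nm fluorescence.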

The target of assay [9] is Mitogen-activated protein kinase 10 (Mus musculus) (UniProt Q61831). In words: JNK3 AlphaScreen Assay (AID 530; active = well fitted curve in either direction with a large enough effect, not every such curve was filed as active;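 also: kinase came from lysate of stimulated human HepG2 cells; signal reports phosphorylation of biotinylated GST-cJun 1-79 at Ser73 with 10 µM ATP; % is scaled to controls: 0 for no effect and ±100 for the full control effect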). A digest of the protocol:
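qHTS format: compounds tested as titrations against IL-1beta/TNF-alpha-activated HepG2 lysate JNK3 with biotin-GST-cJun substrate and 10 uM ATP at room temperature. Loss of anti-phospho-cJun AlphaScreen signal indicates inhibition.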
A general note: In Alpha technology, singlet oxygen from a donor bead excites a nearby acceptor bead.

Assay [10] concerns the target 3',5'-cyclic-AMP phosphodiesterase 4B (Homo sapiens) (UniProt Q07343). In words: qHTS Assay for Inhibitors of PDE-IV (AID 607; active = well fitted activation curve with a large enough effect in the main read-out, with a control signal flat, not every such curve was filed as active; also: % of control where 0% means no effect). The essentials:
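Cell-based read-out of cAMP via a modified cyclic nucleotide-gated channel and membrane potential dye (535/590 nm) in HEK293 cells expressing PDE4 endogenously. Compounds tested up to 22.9 uM final; 100 uM RO 20-1724 reference.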

Assay [11] concerns the target Cytochrome P450 3A4 (Homo sapiens) (UniProt P08684). The assay is described as follows: qHTS Assay for Activators of Cytochrome P450 3A4 (AID 885). Also: nearly all actives have a fitted effect of over 65% in size. The essentials:
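Signal was normalized against complete inhibition by 57 uM ketoconazole. The reaction used 20nM CYP3A4 with 25uM Luciferin-PPXE, 10-min compound preincubation and a 60-min NADPH-supported step at RT.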

Assay [12] can be described thus: NFAT Signaling Pathway (AID 444; active = well fitted curve in either direction with a large enough effect, not every such curve was filed as active;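 also: carbachol stimulus at about its EC50 of 1 µM final; % is scaled to controls: 0 for no effect and ±100 for the full control effect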). The settings on record: Jurkat NFAT-bla M1, carbachol, beta-lactamase ratio, 5 h; at 7.69 µM (top of the series) unless noted. A digest of the protocol: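 Jurkat cells with NFAT-driven β-lactamase reporter and co-expressed M1 receptor, stimulated with carbachol (final 1 uM, ~EC50), compound titration, 5 h at 37 °C. CCF4 loaded 1 h at RT; 460/530 nm ratio gave %activity and AC50.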

The target in assay [13] is Glucocorticoid receptor (Homo sapiens) (UniProt P04150). In words: GR-GFP Redistribution (AID 450;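 active = compounds whose dose series gives a full or clear partial fitted curve of increased nuclear translocation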; also: potency is read from the fitted curve at half-maximal effect). The settings on record: U2OS GR-GFP nuclear translocation, laser cytometry, 2 h.
Sequence of Glucocorticoid receptor (Homo sapiens) (P04150 whole entry, looked up): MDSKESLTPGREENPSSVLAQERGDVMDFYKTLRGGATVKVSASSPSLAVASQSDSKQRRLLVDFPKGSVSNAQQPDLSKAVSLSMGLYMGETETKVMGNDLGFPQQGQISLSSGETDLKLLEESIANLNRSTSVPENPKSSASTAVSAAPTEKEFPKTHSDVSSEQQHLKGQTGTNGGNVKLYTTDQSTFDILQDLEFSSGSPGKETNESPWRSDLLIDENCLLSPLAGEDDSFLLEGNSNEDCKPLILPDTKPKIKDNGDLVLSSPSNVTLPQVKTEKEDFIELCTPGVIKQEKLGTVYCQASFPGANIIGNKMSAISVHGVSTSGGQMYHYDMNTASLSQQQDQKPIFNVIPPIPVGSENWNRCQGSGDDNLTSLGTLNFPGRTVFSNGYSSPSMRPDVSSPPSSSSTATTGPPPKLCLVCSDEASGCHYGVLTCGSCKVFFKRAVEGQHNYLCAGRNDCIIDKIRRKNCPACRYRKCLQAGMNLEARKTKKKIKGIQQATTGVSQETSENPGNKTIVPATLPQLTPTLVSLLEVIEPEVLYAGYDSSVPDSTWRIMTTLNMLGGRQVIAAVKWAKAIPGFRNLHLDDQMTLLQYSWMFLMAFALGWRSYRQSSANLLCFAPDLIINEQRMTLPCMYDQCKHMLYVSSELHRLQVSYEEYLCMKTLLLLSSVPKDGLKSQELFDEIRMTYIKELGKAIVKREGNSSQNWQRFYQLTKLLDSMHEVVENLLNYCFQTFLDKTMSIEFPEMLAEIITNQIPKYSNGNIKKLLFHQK
The target is the same in assay [14]. The assay is described as follows: GR-EFC Redistribution (AID 451; calls by dose curve; also: potency is read from the fitted curve at half-maximal effect). To be noted: CHO-K1 GR-EFC translocation, beta-gal luminescence, 2 h. The essentials:
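CHO-K1 cells expressing nuclear EA and GR-ED fragments of b-gal; compounds titrated up to 46 uM final, 2 h at 37 C. GR nuclear translocation read as complemented b-gal luminescence after 1 h RT detection.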

Assay [15] concerns the target Dual specificity protein kinase CLK4 (Homo sapiens) (UniProt Q9HAZ1). The assay is described as follows: qHTS Assay for Inhibitors of CDC-like Kinase 4 (ADP-FP Assay) (AID 1795). Also: nearly all actives have a fitted effect of over 60% in size. Also: potency is read from the fitted curve at half-maximal effect. A digest of the protocol: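 Kinase activity was followed as ADP output, converted from fluorescence polarization with a calibration curve. Reactions ran one hour at low ATP (1 uM) with RS peptide substrate.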

Assay [16] can be described thus: qHTS Assay for Identification of Small Molecule Agonists for Hypoxia Response Element Signaling Pathway (AID 914; active = well fitted activation curve with a large enough effect in the signal ratio, with a control signal flat, not every such curve was filed as active; the % refers to the signal ratio; also: % of control where 0% means no effect). The settings on record: ME-180 (cervical carcinoma) HRE-bla reporter, beta-lactamase ratio, CoCl2, 17 h; activation: stronger effect = higher value. The essentials:
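In Opti-MEM containing 0.5% dialyzed FBS and 10 mM HEPES, ME-180 HRE-bla cells received a compound titration and EC50 CoCl2. They were incubated 17 hours, then CCF4-loaded 2.5 hours at room temperature before ratio reading.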

Assay [17] deals with Dual specificity protein kinase CLK4 (Homo sapiens) (UniProt Q9HAZ1). The assay is described as follows: qHTS Assay for Inhibitors of CDC-like Kinase 4 (ADP-Glo Assay) (AID 1771). Also: potency is read from the fitted curve at half-maximal effect; nearly all actives have a fitted effect of over 70% in size. A digest of the protocol:
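Kinase reaction: Clk4 at 25 nM, RS repeat peptide substrate at 100 uM, ATP at 1 uM, 1 hr, room temperature. Product ADP detected as luciferase signal via ADP-Glo.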

The mark [18] stands for this setting: measured here: cell count channel max response.
Where [19] appears, read: measured here: lipid channel max response.
The mark [20] stands for this setting: at 7.69 µM (top of the series) unless noted.

Sequence of Dual specificity protein kinase CLK4 (Homo sapiens) (Q9HAZ1 whole entry, looked up): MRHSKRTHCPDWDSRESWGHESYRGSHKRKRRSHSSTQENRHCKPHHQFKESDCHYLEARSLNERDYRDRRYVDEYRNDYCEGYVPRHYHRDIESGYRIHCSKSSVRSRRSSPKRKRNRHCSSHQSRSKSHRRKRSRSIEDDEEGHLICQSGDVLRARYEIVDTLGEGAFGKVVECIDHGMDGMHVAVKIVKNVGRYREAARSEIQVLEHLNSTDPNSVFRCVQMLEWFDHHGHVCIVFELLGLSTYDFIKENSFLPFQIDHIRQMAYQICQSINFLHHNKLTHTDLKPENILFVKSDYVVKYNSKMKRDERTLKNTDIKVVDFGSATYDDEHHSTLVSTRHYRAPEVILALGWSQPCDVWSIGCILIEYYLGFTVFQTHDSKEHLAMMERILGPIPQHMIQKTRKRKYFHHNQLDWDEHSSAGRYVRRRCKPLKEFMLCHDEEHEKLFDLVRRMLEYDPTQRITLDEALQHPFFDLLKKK
Sequence of 3',5'-cyclic-AMP phosphodiesterase 4B (Homo sapiens) (Q07343 whole entry, looked up): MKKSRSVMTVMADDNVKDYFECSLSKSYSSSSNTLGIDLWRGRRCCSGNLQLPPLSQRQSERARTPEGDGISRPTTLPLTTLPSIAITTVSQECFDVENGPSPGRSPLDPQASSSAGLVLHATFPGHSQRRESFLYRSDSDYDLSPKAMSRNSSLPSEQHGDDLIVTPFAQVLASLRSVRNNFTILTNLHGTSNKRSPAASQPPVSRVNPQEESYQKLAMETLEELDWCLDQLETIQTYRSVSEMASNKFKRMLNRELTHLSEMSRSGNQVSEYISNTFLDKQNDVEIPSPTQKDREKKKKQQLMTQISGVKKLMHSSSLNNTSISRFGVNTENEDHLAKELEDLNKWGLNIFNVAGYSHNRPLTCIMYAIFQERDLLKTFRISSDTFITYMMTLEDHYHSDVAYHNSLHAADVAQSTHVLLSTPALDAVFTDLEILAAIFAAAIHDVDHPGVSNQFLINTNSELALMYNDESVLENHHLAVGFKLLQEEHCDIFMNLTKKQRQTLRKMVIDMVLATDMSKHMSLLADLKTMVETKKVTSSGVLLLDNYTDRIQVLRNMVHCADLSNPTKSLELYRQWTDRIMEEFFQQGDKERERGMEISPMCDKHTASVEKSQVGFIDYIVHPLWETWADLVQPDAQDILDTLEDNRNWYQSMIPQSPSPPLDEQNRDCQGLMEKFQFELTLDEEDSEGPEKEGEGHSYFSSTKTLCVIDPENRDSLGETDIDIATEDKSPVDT
Sequence of Cytochrome P450 3A4 (Homo sapiens) (P08684 whole entry, looked up): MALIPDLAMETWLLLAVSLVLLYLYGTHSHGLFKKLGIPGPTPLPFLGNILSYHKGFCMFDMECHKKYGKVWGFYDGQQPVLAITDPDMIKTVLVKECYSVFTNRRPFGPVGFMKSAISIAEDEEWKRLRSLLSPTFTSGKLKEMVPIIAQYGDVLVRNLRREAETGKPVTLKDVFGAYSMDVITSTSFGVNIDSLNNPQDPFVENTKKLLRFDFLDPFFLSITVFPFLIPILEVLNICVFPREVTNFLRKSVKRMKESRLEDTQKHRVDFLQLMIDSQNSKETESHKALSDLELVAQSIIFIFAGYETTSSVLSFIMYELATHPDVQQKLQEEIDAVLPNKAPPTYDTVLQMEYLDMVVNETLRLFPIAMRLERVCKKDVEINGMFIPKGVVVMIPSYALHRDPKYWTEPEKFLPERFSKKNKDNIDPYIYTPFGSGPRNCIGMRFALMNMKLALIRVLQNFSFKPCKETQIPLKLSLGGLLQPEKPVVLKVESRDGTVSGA
Sequence of Ubiquitin carboxyl-terminal hydrolase 1 (Homo sapiens) (O94782 whole entry, looked up): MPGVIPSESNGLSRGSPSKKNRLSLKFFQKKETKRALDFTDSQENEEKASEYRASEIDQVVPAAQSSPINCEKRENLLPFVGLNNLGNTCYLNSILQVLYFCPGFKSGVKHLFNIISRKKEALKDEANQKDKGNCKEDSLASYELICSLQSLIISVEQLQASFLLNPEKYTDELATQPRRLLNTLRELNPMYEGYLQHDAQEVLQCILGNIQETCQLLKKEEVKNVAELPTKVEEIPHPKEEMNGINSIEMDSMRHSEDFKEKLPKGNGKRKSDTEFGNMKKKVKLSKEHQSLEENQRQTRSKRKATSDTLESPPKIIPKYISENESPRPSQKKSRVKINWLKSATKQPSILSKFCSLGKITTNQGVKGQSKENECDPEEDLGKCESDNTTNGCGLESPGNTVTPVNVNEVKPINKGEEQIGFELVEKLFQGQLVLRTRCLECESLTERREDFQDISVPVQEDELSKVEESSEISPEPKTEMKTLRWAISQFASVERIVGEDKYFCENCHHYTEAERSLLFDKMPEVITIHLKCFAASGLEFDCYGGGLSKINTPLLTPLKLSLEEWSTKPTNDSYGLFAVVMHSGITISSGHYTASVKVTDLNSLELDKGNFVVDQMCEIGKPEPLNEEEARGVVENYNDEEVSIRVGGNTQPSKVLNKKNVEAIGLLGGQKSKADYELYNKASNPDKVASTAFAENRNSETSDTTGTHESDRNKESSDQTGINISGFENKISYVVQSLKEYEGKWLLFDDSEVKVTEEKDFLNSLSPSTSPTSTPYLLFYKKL

Turning to `C[N+](C)(C)CC(O)CC(=O)O` (centres undefined), the Potency entry in [1], in assay [2] and in assay [5] was “inactive” in each case. Also, the outcome in [3] was inactive. Further, the activity change, negative = inhibition in assay [4] (at 57.5 µM (top of the series)) is 3.18% (inactive). For the same compound, the max response came to 12.3% in assay [4] (setting [18]) and 21.4% in [4] (setting [19]).

Take `CN1[C@@H]2CC[C@H]1CC(OC(=O)[C@@H](O)c1ccccc1)C2` (some centres undefined): the Potency in assay [6] was > 11.4 µM (inactive). The activity change, negative = inhibition was 9.45% (inactive) in [7] (at 7.69 µM (top of the series)), -8.08% (inactive) in [7] (at 17.2 µM (top of the series)), -8.54% (inactive) in [7] (at 38 µM (top of the series)) and 2.61% (inactive) in assay [4] (at 25.7 µM (top of the series)). Moreover, the activity, negative = inhibition was -3.56% (inactive) in assay [8] (at 7.69 µM (top of the series)) and 8.85% (inactive) in assay [8] (at 17.2 µM (top of the series)). Also, the Potency entry in assay [9], in assay [10] and in assay [5] was “inactive” each time. The max response in [4] (setting [18]) is 4.94%; in assay [4] (setting [19]), 8.69%.

Consider `NC(Cc1c[nH]c2ccccc12)C(=O)O` (centres undefined), for which the Potency entry in assay [11] and in assay [2] was “inactive” in each case. For the same compound, the outcome in [3] was inactive. The activity change, negative = inhibition in assay [4] (at 57.5 µM (top of the series)) was 9.94% (inactive). The max response came to 25.9% in assay [4] (setting [18]) and 44.9% in assay [4] (setting [19]).

Take `COCCn1c(=O)c(C)nc2cnc(Nc3ccccc3)nc21`: the results for the Potency in assay [6], in assay [13] and in [14] were > 11.4 µM (inactive), > 9.22 µM (inactive) and > 46 µM (inactive), respectively. Besides, the activity change, negative = inhibition is -18.1% (inactive) in assay [7] (setting [20]), 15.1% (inactive) in assay [12] and -1.55% (inactive) in assay [4] (at 57.5 µM (top of the series)). For the same compound, the activity, negative = inhibition in assay [8] (setting [20]) was 3.38% (inactive). Further, the Potency result in assay [9], in [10], in [15] and in [5] was “inactive” in each case. The max response in assay [4] (setting [18]) was -5.32%; in assay [4] (setting [19]) it was -10.4%.

`COc1cccc(Cn2c(=O)cnc3cnc(N4CCN(C)CC4)nc32)c1`: the figures for the Potency in assay [6], in [13] and in assay [14] were > 11.4 µM (inactive), > 9.22 µM (inactive) and > 46 µM (inactive), respectively. The values for the activity change, negative = inhibition in assay [7] (setting [20]), in [12] and in [4] (at 57.5 µM (top of the series)) were -3.06% (inactive), -19.9% (inactive) and 5.18% (inactive), respectively. Moreover, the activity, negative = inhibition in assay [8] (setting [20]) is -11.2% (inactive). Further, the Potency result in [9], in [10], in assay [11], in assay [15] and in assay [5] was “inactive” throughout. The max response in assay [4] (setting [18]) was found to be 20.4%; in assay [4] (setting [19]), 22.6%.

Turning to `CC1(C)SC2C(NC(=O)Cc3ccccc3)C(=O)N2C1C(=O)O` (centres undefined), the Potency result in assay [2] and in [5] was “inactive” each time. Further, the outcome in assay [3] was inactive. Further, the activity change, negative = inhibition in assay [4] (at 57.5 µM (top of the series)) was 5.55% (inactive). Besides, the max response is 11.4% in assay [4] (setting [18]) and 23.9% in assay [4] (setting [19]).

Turning to `COc1ccccc1-c1ccc2ncnc(NC3CC3)c2c1`, the Potency was > 11.4 µM (inactive) in [6]; > 46 µM (inactive) in assay [13]; > 46 µM (inactive) in assay [14]; 14.1 µM (active) in assay [17]; 12.6 µM (active) in assay [15]. The activity change, negative = inhibition is -1.03% (inactive) in assay [7] (setting [20]), -1.81% (inactive) in assay [12] and -9.29% (inactive) in assay [4] (at 57.5 µM (top of the series)). Moreover, the activity, negative = inhibition in assay [8] (setting [20]) is -18.1% (inactive). Also, the Potency entry in [9] and in [5] was “inactive” throughout. Moreover, the activation in assay [16] is 27.8% (inactive). In addition, the max response in assay [4] (setting [18]) was -20.8%; in assay [4] (setting [19]) it was -29.7%.

With `C=C[C@](C)(O)CCC=C(C)C`, the Potency entry in assay [1], in [2] and in assay [5] was “inactive” each time. In addition, the call in assay [3] was inactive. Further, the activity change, negative = inhibition in assay [4] (at 57.5 µM (top of the series)) was 3.04% (inactive). Also, the results for the max response in assay [4] (setting [18]) and in assay [4] (setting [19]) were 15.3% and 20.7%, respectively.
